Pf Dd2 growth = blocks in vitro growth of P. falciparum Dd2; P. falciparum Dd2 growth, SYBR Green, 72 h; 120,000 compounds, 4.3% hits; AID 1347417; Potency, µM (titrated, usually from 28.9 µM), usual class: inhibitors; active = well fitted inhibition curve with a large enough effect; also: nearly all actives have a fitted effect of over 65% in size
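Infected erythrocytes (Dd2, 0.3% parasitemia, 2.5% hematocrit final) are added to compound in RPMI-1640/Albumax II medium, grown 72 h at 37C in low oxygen, then lysed with saponin/Triton-X containing SYBR Green and read by fluorescence.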
Of the large screens only hits and unclear results are named; the others gave an inactive call. This excerpt belongs to a sample that is enriched for hits.

O=C1c2c(nc(COc3cccc(Cl)c3)n2Cc2ccccc2)NCCN1CC1CC1	none
COc1ccc(CN2CCC(N3CCOCC3=O)CC2)cc1	none
Cc1ccccc1S(=O)(=O)N1CCC(CCC(=O)N(C)Cc2cccnc2)CC1	none
COc1cccc(N2C(=O)NC(=NC3CCCCC3)C23CCN(Cc2ccccc2)CC3)c1	none
COc1ccc(C(=O)N2CCC3(CC2)CC(O)CCO3)c(C)c1 (stereo not given)	none
Nc1cnc(-c2cccnc2)nc1	none
O=C(CN1CC2CC(C1)[C@H]1CCCC(=O)N1C2)NCCc1cccs1 (stereo not given in full)	none
CS(=O)(=O)N1CCc2ccc(C(=O)N3CCN(Cc4ccc5c(c4)OCO5)CC3)cc21	none
O=C(c1ccc(F)cc1)N1CCC(Oc2cccnc2)C1 (stereo not given)	none
Cc1ccc(F)cc1S(=O)(=O)N1CC(c2nc(-c3ccncc3)no2)C1	none
O=C1CC(c2ccccc2)N(C(=O)CNC(=O)c2cccnc2)CCCCCCN1 (stereo not given)	none
O=C(CC1CCN(C(=O)C2(c3ccccc3)CC2)C1)NC1CC1 (stereo not given)	none
COc1ccnc(N2CC[C@H](c3nnc(-c4ccc(N(C)C)cc4)o3)C2)n1	none
O=C(Cc1ccc(N(Cc2ccccc2)C(=O)c2ccco2)cc1)N1CCOCC1	none
COc1ccc(CNCCC(c2ccc(C)cc2)c2ccco2)cc1 (stereo not given)	Pf Dd2 growth 13µM
O=C(Cn1c2ncccc2c(=O)n1-c1ccccc1)Nc1ccc(F)c(F)c1	none
O=C(COc1ccccc1)N[C@@H]1C[C@H](Cn2cc(-c3cccnc3)nn2)[C@@H](O)[C@H]1O	none
Cc1noc(C)c1CN1CCN(c2ccc(F)cc2)CC1	none
CCCn1c2ccccc2c2cnn(CC(=O)N3CCN(c4ccccc4F)CC3)c(=O)c21	none
C=CCn1c(-c2ccc(F)cc2)cn2cc(C(=O)N(C)CCO)nc2c1=O	none
Cc1oc(-c2ccc(F)cc2)nc1CN1CCC2(CCCO2)CCC1=O (stereo not given)	none
O=S(=O)(c1ccc(Cl)cc1)c1nc(-c2ccccc2Br)oc1NCc1ccccc1	Pf Dd2 growth 10µM
FC(F)(F)Oc1ccc(Nc2cnc3ccc(N4CCOCC4)nn23)cc1	Pf Dd2 growth 11µM
C#CCNC(=O)C[C@@H]1C[C@@H](C(C)C)[C@H](CNC(=O)c2ccccn2)C=C1C	none
CC(=O)N1CCc2c(sc(NC(=O)CSc3ccc(F)cc3)c2-c2nc3ccccc3s2)C1	none
CC(=O)N1CCc2nn(CC(=O)N3CCN(c4ccccc4F)CC3)c(=O)cc2C1	none
COc1ccc(Nc2n[nH]c(C(O)c3cccc(C(F)(F)F)c3)n2)cn1 (stereo not given)	none
O=C(O)C1CC2(CCN(C(=O)c3ccccc3N3CCCC3)CC2)CN1 (stereo not given)	none
CNC(=O)[C@@H](c1ccccc1)N1CCC[C@H]1C(=O)NCC1CC1	none
Cn1cccc1CN1CCC2(CC1)COc1ccccc1C(=O)N2	Pf Dd2 growth 5.62µM
CCC(=O)Nc1cc2c(cc1OC)C(c1ncnn1CC)CC(=O)N2 (stereo not given)	none
O=C(c1ccccc1)N1CCN(C(=O)c2nnn3c2COC(c2ccccc2)C3)CC1 (stereo not given)	none
COCCNC(=O)c1cc(C2CC2)nc2c1c(C1CCCN1)nn2C (stereo not given)	none
O=C1c2c(nc(COc3ccc4c(c3)OCO4)n2Cc2ccccc2)NCCN1Cc1cccc(Cl)c1	none
CN(Cc1ccc(-c2ccccc2)cc1)Cc1ccc(C(F)(F)F)cc1	none
COc1ccccc1NC(=O)c1ccccc1NC(=O)c1ccccc1	none
Cc1nn(-c2ccc(F)cc2)c(Oc2cccc(F)c2)c1CCC(=O)N(C)C(C)C	none
COCCC1(N(C)C)CCN(C(=O)c2ccnn2C)CC1	none
CN1C[C@@H](NC(=O)c2ccccn2)C[C@H]1c1nc(-c2ccc(Cl)cc2)no1	none
COC(=O)CNC(=O)c1cc(-c2ccc(Cl)cc2Cl)nc2c1cnn2C	none
Cc1cccc(CN2CCCn3nc(C)c(-c4ccccc4-c4ccccc4)c32)n1	none
Cc1nn(-c2ccccc2[N+](=O)[O-])c(C)c1[C@@H]1C=C[C@@H](NCc2ccco2)C1	Pf Dd2 growth 11.2µM
CCOc1ncccc1C(=O)N(C)Cc1nc(-c2ccccc2)no1	none
Fc1cccc(-c2nnn3c2nc(NC2CCCCC2)c2ccccc23)c1	Pf Dd2 growth 8.91µM
COc1cccc(-c2nc3cc4c(cc3cc2CN2CCOCC2)OCO4)c1OC	none
O=C(C1CCCC1)N1CC2(CCN(Cc3cccnc3)CC2)Cc2ccccc21	Pf Dd2 growth 10µM
COCC(=O)N1CCCC(C(=O)NCCc2noc(C3CCCC3)n2)C1 (stereo not given)	none
COc1coc(C(=O)NCCC2CN(c3cnn(C)c(=O)c3)CCO2)cc1=O (stereo not given)	none
CN1CC(=O)N(C2CCCC2)Cc2c1ncnc2N1CCN(Cc2ccccc2)CC1	none
COc1ccc(-c2cn(C)c(=O)n3cc(CN4CC[S+](=O)([O-])CC4)nc23)cc1OC	none
COc1cccc(-c2noc(CCCC(=O)N[C@H]3C[C@@H]4OCC[C@H]34)n2)c1	none
COCC(=O)N1CCC2(CC1)OC(=O)N(Cc1cccc(OC)c1)C2(C)c1cccnc1 (stereo not given)	none
CC(=O)Nc1ccc(CN2C(=O)OC3(CCN(Cc4ccccc4)CC3)C2(C)c2ccccc2)cc1 (stereo not given)	none
Cn1cc(-c2ccncc2)cc1C(=O)NC1CCN(Cc2ccccc2)CC1	Pf Dd2 growth 5.01µM
Cc1cccc(C(=O)Nc2c(C(=O)N3CCN(c4ccc(F)cc4)CC3)oc3ccccc23)c1	Pf Dd2 growth 13µM
O=C(Nc1ccc2c(c1)OCCO2)N1CCCCCC1CN1CCOCC1 (stereo not given)	none
CNC(=O)[C@H]1C[C@H](Oc2ccccc2)CN1S(=O)(=O)c1cccc(OC)c1	none
O=C(Nc1cc(Cl)cc(Cl)c1)c1ccc(F)c(S(=O)(=O)N2CCc3ccccc32)c1	Pf Dd2 growth 8.9µM
O=C(Nc1ccccc1F)C1c2ccccc2C(=O)N(Cc2ccccc2)C12CCCC2 (stereo not given)	Pf Dd2 growth 11.2µM
Cc1nnsc1C(=O)N[C@H]1CCN(C(=O)c2ccco2)[C@H](C(=O)N[C@@H](Cc2cccs2)C(N)=O)C1	none
CN[C@@H](CC(C)C)C(=O)N[C@H]1C[C@@](O)(C(=O)N[C@H]2CCCNC2=O)C[C@@H](O)[C@@H]1O	none
Cc1ccc(-n2nc3c(N4CCC(C(=O)NC(C)c5ccccc5)CC4)nnc(C)c3c2C)cc1 (stereo not given)	Pf Dd2 growth 10µM
CCC(=O)N1Cc2ccccc2CC2(CCCN(CC3CCNCC3)C2)C1 (stereo not given)	none
Cc1ccc2onc(CC(=O)Nc3cccc(C(F)(F)F)c3)c2c1	Pf Dd2 growth 11.2µM
CCOc1ccc(NC(=O)C2CCN(c3nnc(C)c4c(C)n(-c5ccccc5)nc34)CC2)cc1	none
CCOc1ccccc1CN1CCN(C(=O)CC2CCOCC2)CC1	none
COc1cc(OC)cc(-c2onc(C)c2C(=O)NCCc2ccc(F)cc2)c1	none
Cc1ccc(-n2nc(C)c([C@@H]3C=C[C@@H](NC(=O)NC4CCCCC4)C3)c2C)cc1Cl	none
COc1ccc(OC2CN(C(=O)c3ccccc3OC)C2)cc1	none
CCc1ccc(CNC(=O)c2cc(-c3ccc(Cl)s3)nc3ccccc23)cc1	none
COc1cccc(-n2c(SCC(=O)N3CCCCC3)nc3c([nH]c4ccccc43)c2=O)c1	none
COc1ccc(C(=O)N2CCCC3(C2)C(=NC2CCCCC2)NC(=O)N3c2cccc(OC)c2)cc1 (stereo not given)	none
CNC(=O)CCn1ncc2cc(OCc3ccccc3-c3c(Cl)cccc3OC)ccc21	Pf Dd2 growth 3.98µM
CCCn1c(C)c(CC(=O)N(C)Cc2nnc(C)o2)c2c1CC(C)(C)CC2=O	none
CCOc1ccc(NC(=O)COc2cccc(-c3nnc4n3CCCC4)c2)cc1	Pf Dd2 growth 2.8µM
O=C1NC2CCCCC2=C1CC(=O)N1CCCCC1 (stereo not given)	none
CC1=NS(=O)(=O)N(C)C=C1C(=O)OCc1noc(-c2ccccc2Cl)n1	none
